Data published in PubChem BioAssay AID2113 (National Center for Advancing Translational Sciences (NCATS), 2009).
Inconclusive results are not listed. Active and inactive are the calls of the source. Calls come from the whole dose curve; as a rule, active = well fitted curve in either direction with a large enough effect; inconclusive = small, poorly fitted or top-dose-only effect; inactive = no such curve, though single readings can be large or run the other way.

Each compound was assayed against Lysosomal alpha-glucosidase (Homo sapiens) (UniProt P10253) (assay: Confirmation of Inhibitors and Activators of Human alpha-Glucosidase From Spleen Homogenate). Settings: alpha-glucosidase enzyme activity; series mostly up to 60.5 µM.
In short: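 Compounds titrated against spleen-homogenate alpha-glucosidase, pH 5.0, 1 mM 4-MU-glucoside substrate, 37 C for 40 min. Fluorescence after pH 10 stop, normalised to no-enzyme and enzyme controls; Hill-equation AC50.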
Potency is the fitted concentration of half-maximal effect.
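Throughout, for Potency: fluorescence of 4-methylumbelliferone released from a fluorogenic glucopyranoside substrate at pH 5.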

Potency, inactive:
Cc1ccc(S(=O)(=O)N(C)C)cc1NC(=O)COC(=O)Cc1ccc(Br)cc1
OC[C@H]1NC[C@@H](O)[C@@H]1O
Nc1ccccc1S(=O)(=O)N1CCOCC1
O=C(c1ccccc1)N1CCN(S(=O)(=O)c2ccccc2)CC1
CC(C)CNc1c(N)n(CC(C)C)c(=O)[nH]c1=O
CCCC1(C)Nc2ccccc2-c2nc3ccccc3n21 (stereo unspecified)
Cc1ccc(S(=O)(=O)N2CCN(CC(=O)N/N=C\c3ccccn3)CC2)cc1
Cc1nc(SCC(=O)N2CCN(c3ccccc3)CC2)c2oc3ccccc3c2n1
COc1ccc(CCn2c(=S)[nH]c(=O)c3c(C)cc(C)nc32)cc1OC
Cn1c2c(c(=O)n(C)c1=O)CN(CCCN1CCOCC1)CN2
CN(CCO)S(=O)(=O)c1ccc2c(c1)C(=NN)c1cc(S(=O)(=O)N(C)CCO)ccc1-2
Cc1sc(-c2cc3c(ccc4ccccc43)oc2=O)nc1-c1ccccc1
CC1=C(C(=O)OC(C)C)C(c2cccc([N+](=O)[O-])c2)n2c(cc(=O)[nH]c2=S)N1 (stereo unspecified)
O=C(c1cccc2ccccc12)N1CCN(S(=O)(=O)c2ccccc2)CC1
CN(CCO)S(=O)(=O)c1ccc2c(c1)C(=NNC(N)=O)c1cc(S(=O)(=O)N(C)CCO)ccc1-2
CC(=O)c1ccc(N2CCN(S(=O)(=O)c3ccc4c(c3)oc(=O)n4C)CC2)cc1
CCc1ccc(N=CC23c4ccccc4C(c4ccccc42)C2C(=O)N(c4ccc(OC)cc4)C(=O)C23)cc1 (stereo unspecified)
O=C(O)Cc1sc(-c2cc3ccccc3oc2=O)nc1-c1ccc(Br)cc1
CCCN1CNc2c(c(=O)[nH]c(=S)n2CCc2ccccn2)C1
COc1ccc(CCn2cc(C#N)c(=O)[nH]c2=O)cc1OC
O=S(=O)(c1ccc(O)cc1)N1CCOCC1
Nc1cccc(S(=O)(=O)N2CCOCC2)c1
CC1S/C(=N\N=C\c2cccc([N+](=O)[O-])c2)N(C(C)(C)C)C1=O (stereo unspecified)
C[C@H](NC(=O)/C(C#N)=C/c1ccc(O)c(O)c1)c1ccccc1
CCC(=O)N1CCN(c2ccc(Cl)cc2NC(=O)c2ccc(N3CCCC3)c([N+](=O)[O-])c2)CC1
O=S(=O)(c1cccc(Br)c1)N1CCOCC1
Clc1ccc(Nc2ncnc3ccc(Br)cc23)cc1
CCOC(=O)C(CC)(CCC(=O)O)c1csc(Nc2ccc(C)cc2)n1 (stereo unspecified)
CC(=O)Nc1ccc(S(=O)(=O)N2CCN(c3ccc(C(C)=O)cc3)CC2)cc1
CCOC(=O)N1CCN(c2cc(N(C)CCO)c([N+](=O)[O-])c3nonc23)CC1
CC/C(=C(\c1ccccc1)c1ccc(OCCN(C)C)cc1)c1ccccc1

Potency, active:
CCCN1CNc2c(c(=O)[nH]c(=S)n2CCc2ccc3c(c2)OCCO3)C1 15.8 µM
CCCN1CNc2c(c(=O)[nH]c(=S)n2CCc2ccccc2OC)C1 44.7 µM
O=Cc1ccc(N2CCN(S(=O)(=O)c3ccc4c(c3)CC(=O)N4)CC2)cc1 4.61 µM [inhibitor]
CCCN1CNc2c(c(=O)[nH]c(=S)n2CCc2cccc(OC)c2OC)C1 15.8 µM
CCCN1CNc2c(c(=O)[nH]c(=S)n2CCc2cc(Cl)cc(Cl)c2)C1 7.94 µM
